This note sets out measurements from the supplement of paper PMC10849652.

About 7,900 targets were measured; listed, in parts, are those with a hit and a random draw of the rest. About 0.6% of all pairs of compound and target were hits. A number with no mark means an inactive call.

Chain of UniProt Q6VEQ5 (Q6VEQ5 whole entry, looked up): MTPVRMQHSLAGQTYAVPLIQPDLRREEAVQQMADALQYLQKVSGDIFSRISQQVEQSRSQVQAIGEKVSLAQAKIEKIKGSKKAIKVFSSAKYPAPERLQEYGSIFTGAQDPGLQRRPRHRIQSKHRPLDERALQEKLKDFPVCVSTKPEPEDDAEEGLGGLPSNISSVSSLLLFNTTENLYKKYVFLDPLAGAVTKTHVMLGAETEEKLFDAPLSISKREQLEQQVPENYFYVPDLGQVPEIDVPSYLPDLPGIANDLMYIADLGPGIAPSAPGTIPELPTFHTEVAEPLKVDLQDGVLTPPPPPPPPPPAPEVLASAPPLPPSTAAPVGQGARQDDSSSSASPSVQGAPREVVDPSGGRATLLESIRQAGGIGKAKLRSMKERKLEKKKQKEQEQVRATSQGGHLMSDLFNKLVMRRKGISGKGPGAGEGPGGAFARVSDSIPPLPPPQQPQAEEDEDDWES
Chain of UniProt Q9Y5Z9 (Q9Y5Z9 whole entry, looked up): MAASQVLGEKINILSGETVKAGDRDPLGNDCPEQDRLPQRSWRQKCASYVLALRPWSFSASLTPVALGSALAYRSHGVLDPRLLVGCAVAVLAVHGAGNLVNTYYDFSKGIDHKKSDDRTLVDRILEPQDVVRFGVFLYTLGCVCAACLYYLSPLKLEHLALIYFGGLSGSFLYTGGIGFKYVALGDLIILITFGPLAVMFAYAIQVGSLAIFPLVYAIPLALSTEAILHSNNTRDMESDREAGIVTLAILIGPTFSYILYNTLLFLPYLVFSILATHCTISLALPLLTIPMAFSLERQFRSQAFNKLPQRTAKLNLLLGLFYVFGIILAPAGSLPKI
Chain of UniProt P12956 (P12956 whole entry, looked up): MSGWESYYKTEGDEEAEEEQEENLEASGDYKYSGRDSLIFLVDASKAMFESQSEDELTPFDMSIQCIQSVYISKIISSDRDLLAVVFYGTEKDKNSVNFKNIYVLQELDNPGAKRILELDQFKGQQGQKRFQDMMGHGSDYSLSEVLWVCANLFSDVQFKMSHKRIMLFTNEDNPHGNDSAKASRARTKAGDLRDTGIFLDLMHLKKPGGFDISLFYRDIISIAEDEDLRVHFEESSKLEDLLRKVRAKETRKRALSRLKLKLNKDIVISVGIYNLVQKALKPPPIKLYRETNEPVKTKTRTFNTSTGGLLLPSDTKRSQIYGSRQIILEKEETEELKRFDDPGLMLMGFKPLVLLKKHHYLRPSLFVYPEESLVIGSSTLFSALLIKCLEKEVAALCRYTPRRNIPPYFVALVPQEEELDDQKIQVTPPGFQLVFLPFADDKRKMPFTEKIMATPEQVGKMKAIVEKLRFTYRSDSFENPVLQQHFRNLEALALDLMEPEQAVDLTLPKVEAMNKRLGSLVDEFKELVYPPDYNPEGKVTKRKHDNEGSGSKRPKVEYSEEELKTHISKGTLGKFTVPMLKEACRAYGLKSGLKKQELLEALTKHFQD
Chain of UniProt A6NIH7 (A6NIH7 whole entry, looked up): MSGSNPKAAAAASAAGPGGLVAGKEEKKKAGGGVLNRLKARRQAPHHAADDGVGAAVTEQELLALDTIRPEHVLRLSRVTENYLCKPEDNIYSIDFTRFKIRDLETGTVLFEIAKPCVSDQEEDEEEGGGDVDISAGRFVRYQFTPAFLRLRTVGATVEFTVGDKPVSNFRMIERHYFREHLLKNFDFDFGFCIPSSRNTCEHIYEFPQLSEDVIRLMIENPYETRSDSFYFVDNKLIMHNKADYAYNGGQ
Chain of UniProt Q96HV5 (Q96HV5 whole entry, looked up): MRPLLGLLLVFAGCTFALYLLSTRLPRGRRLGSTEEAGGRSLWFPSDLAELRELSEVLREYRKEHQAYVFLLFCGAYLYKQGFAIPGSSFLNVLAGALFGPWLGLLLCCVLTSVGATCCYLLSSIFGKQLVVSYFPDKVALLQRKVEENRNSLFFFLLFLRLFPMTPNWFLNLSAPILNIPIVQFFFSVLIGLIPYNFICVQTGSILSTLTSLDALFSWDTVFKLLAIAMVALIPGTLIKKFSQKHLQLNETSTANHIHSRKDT
Chain of UniProt Q5VZI3 (Q5VZI3 whole entry, looked up): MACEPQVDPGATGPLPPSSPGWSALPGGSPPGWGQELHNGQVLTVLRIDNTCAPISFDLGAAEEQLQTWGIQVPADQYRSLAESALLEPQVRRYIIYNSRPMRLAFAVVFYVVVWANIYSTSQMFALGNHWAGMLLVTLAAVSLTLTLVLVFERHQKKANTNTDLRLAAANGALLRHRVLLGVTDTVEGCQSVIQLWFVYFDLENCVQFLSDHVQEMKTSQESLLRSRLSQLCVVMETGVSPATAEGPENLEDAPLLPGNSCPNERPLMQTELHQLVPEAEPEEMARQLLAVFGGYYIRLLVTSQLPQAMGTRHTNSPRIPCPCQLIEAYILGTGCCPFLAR
Chain of UniProt Q9H3M7 (Q9H3M7 whole entry, looked up): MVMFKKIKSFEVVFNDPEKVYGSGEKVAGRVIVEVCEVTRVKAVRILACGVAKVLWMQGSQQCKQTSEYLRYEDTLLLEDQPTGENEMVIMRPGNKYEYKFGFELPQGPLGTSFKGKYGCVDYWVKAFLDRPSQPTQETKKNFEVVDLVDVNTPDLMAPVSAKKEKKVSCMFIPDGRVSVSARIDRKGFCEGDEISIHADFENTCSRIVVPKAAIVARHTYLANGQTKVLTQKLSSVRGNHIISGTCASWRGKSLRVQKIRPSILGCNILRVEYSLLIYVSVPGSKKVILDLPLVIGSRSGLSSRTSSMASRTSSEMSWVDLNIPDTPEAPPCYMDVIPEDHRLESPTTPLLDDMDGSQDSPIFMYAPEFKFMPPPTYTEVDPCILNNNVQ
Chain of UniProt Q5U3C3 (Q5U3C3 whole entry, looked up): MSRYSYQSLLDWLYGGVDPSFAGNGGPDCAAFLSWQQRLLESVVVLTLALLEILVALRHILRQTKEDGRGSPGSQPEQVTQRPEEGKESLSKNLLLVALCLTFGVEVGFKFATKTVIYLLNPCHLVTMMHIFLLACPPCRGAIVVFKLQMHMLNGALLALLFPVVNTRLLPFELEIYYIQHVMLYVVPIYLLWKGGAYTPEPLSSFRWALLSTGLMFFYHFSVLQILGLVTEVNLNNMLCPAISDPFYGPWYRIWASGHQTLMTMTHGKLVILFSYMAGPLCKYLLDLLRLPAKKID
Chain of UniProt Q9NVA4 (Q9NVA4 whole entry, looked up): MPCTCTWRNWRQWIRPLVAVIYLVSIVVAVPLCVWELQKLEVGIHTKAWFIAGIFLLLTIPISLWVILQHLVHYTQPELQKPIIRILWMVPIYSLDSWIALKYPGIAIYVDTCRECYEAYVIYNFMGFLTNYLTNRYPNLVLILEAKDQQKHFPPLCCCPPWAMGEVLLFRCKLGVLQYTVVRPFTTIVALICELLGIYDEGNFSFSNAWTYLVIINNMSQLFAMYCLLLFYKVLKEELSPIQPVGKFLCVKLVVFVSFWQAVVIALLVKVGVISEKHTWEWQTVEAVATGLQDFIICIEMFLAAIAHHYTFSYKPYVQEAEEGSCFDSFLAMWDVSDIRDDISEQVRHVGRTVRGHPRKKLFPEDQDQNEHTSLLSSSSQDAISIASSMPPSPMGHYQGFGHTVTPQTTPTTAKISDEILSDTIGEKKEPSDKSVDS
Chain of UniProt Q9NUM4 (Q9NUM4 whole entry, looked up): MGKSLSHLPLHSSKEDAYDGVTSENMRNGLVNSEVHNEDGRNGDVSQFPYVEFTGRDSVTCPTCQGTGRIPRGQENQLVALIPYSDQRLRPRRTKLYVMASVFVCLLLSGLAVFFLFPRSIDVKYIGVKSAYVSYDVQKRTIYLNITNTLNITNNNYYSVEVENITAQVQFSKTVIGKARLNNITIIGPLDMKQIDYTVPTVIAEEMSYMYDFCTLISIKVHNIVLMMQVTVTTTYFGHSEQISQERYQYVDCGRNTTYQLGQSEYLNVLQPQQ
Chain of UniProt Q9BQB6 (Q9BQB6 whole entry, looked up): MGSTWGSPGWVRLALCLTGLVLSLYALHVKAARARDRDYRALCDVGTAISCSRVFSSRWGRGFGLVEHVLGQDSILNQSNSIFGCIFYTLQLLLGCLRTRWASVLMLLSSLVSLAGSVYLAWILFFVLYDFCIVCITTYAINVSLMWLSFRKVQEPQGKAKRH
Chain of UniProt Q96DX7 (Q96DX7 whole entry, looked up): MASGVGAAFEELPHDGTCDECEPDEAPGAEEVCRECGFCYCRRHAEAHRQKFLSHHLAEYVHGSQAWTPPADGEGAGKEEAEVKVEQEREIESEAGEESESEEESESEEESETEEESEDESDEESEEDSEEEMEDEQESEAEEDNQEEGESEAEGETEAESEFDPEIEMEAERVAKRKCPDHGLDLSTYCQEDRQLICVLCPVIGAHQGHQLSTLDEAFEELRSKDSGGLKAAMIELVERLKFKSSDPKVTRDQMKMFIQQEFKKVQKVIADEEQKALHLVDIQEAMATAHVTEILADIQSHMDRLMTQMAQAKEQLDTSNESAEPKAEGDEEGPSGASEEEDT
Chain of UniProt Q96LJ8 (Q96LJ8 whole entry, looked up): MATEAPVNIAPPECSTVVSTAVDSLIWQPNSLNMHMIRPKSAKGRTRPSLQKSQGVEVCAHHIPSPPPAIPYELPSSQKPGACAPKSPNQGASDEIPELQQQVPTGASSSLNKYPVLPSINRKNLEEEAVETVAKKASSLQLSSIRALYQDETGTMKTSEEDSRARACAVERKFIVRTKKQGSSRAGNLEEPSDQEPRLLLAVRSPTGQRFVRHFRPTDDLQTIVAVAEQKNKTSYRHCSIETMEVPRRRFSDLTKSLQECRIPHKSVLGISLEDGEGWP
Chain of UniProt Q9Y385 (Q9Y385 whole entry, looked up): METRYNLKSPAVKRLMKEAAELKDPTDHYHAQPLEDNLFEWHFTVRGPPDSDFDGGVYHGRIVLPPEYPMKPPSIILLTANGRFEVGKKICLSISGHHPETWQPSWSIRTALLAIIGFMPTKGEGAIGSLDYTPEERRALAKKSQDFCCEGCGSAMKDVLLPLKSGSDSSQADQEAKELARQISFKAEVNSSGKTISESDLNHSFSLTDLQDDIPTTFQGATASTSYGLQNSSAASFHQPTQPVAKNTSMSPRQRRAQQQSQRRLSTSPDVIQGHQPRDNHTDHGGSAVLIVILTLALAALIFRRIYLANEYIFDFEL
Chain of UniProt P61960 (P61960 whole entry, looked up): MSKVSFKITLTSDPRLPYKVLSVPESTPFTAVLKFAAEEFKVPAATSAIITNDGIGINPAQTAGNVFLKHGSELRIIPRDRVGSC

Compound in the test: Cc1nc(Nc2ncc(C(=O)Nc3c(C)cccc3Cl)s2)cc(N2CCN(CCO)CC2)n1 [dasatinib]
Briefly: log2 fold change, soluble protein after heating vs DMSO (PISA); higher = thermal stabilisation; K562 cells, 10 uM, 30 min; active = over 0.2 and 3.5 SD of the protein, either way, in both replicates (recomputed). The method, boiled down:
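Quantification of soluble protein used TMTpro 16plex LC-MS/MS, with channel sums equalised. Samples were the supernatant after 21,000xg for 90 min of pooled aliquots from K562 cells (2×10^6 cells/mL) treated with 10 μM compound for 30 min, heated for 3 min over 48°C-58°C, and extracted in PBS with 0.5% NP-40 at 4°C. Values, from duplicates, describe thermal stability against control samples on a log2 fold-change scale.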
As to UBIAD1 (UniProt Q9Y5Z9), the log2 fold change is 0.176.
As for TMEM41A (UniProt Q96HV5), the figure is 0.054.
As for TRIM23 (UniProt P36406), the figure is -0.004; as for TXNL4B (UniProt Q9NX01), -0.042.
To TSPAN13 (UniProt O95857) belongs -0.163; to UNC119B (UniProt A6NIH7), 0.069.
Regarding TUT4 (UniProt Q5TAX3), the log2 fold change was -0.105.
As to VKORC1 (UniProt Q9BQB6), the log2 fold change is -0.049.
In the case of WASH2P (UniProt Q6VEQ5), the log2 fold change was 0.03.
As for TMEM184C (UniProt Q9NVA4), the log2 fold change is 0.116.
To VWA3B isoform 6 (UniProt Q502W6) belongs 0.148; to UBE2J1 (UniProt Q9Y385), -0.028.
As for TMEM268 isoform 3 (UniProt Q5VZI3), the figure is -0.194; as for UFM1 isoform 2 (UniProt P61960), 0.116.
As for TMEM106B (UniProt Q9NUM4), the figure is 0.098; as for UBE2D1 (UniProt P51668), -0.083; as for VPS37A (UniProt Q8NEZ2), -0.168.
As to XRCC6 (UniProt P12956), the log2 fold change is -0.147.
As for UBXN10 (UniProt Q96LJ8), the figure is -0.032; as for TXNIP (UniProt Q9H3M7), 0.005.
In the case of WEE1 (UniProt P30291), the log2 fold change is 0.805 (active).
To TMEM164 (UniProt Q5U3C3) belongs 0.048; to TRIM44 (UniProt Q96DX7), -0.029.
